{"source": "PubChem BioAssay AID1626", "about": "(SRMLSC, 2009)", "note": "Screen size: about 220,000 compounds; about 2,000 (0.91%) were called active. Another 2% or so got no clear call; they are omitted. Only a sample is shown. Measured potencies and affinities stand elsewhere. Unmarked numbers belong to inactive results. Rule as the data show it: inconclusive = inhibition above about 80% without an active follow-up result; inactive = below that; test concentration not stated here.", "data": [{"test": "M. tuberculosis H37Rv growth inhibitors, H37Rv strain (AID 1626);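 also: bacteria incubated seven days before Alamar blue readout; 0% = bacteria only wells and 100% = bacteria with antibiotic wells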", "details": "hits give high values, concentration not given here", "units": {"inhibition": "%"}, "values": [{"smiles": "O=C(CSc1nc2ccc([N+](=O)[O-])cc2[nH]1)c1ccc2ccccc2c1", "inhibition": 13.4}, {"smiles": "Cc1ccc(NS(=O)(=O)c2cc(C(=O)NCc3ccccn3)ccc2Cl)cc1C", "inhibition": 4.55}, {"smiles": "CC(=O)Nc1cccc(NC(=O)c2cc(C)on2)c1", "inhibition": -10.6}, {"smiles": "CC(=O)c1ccc(NC(=O)Cn2nc(C)c([N+](=O)[O-])c2C)cc1", "inhibition": 2.02}, {"smiles": "CN(C)CCN1CC(C(=O)O)CC1=O", "note": "(stereo unspecified)", "inhibition": -2.28}, {"smiles": "CN1CCN(S(=O)(=O)c2ccc(-c3noc(C4CCN(S(C)(=O)=O)CC4)n3)cc2)CC1", "inhibition": -1.89}, {"smiles": "O=C(O)c1ccc(N/N=C/c2ccc(OC(=O)c3ccccc3Cl)cc2)cc1", "inhibition": 4.34}, {"smiles": "O=C(Oc1ccc(/C=N/O)cc1)c1ccccc1", "inhibition": 30.8}, {"smiles": "CCc1ccc2[nH]c(O)c(N=NC3=NC(=O)CS3)c2c1", "inhibition": 1.19}, {"smiles": "Cn1c(O)c(N=Nc2nc(-c3ccccc3)cs2)c2ccccc21", "inhibition": 68}, {"smiles": "COc1ccc(CCNC2CCCCC2)cc1OC", "inhibition": 5.74}, {"smiles": "O=C(Nc1ccccn1)c1ccc(Br)c(S(=O)(=O)N2CCCCC2)c1", "inhibition": 4.83}, {"smiles": "CCCN(N=Nc1cccc([N+](=O)[O-])c1)c1cccc([N+](=O)[O-])c1", "inhibition": 1.3}, {"smiles": "O=c1cc(-c2ccc(O)cc2)oc2cc(O)cc(O)c12", "inhibition": -7.5}, {"smiles": "O=c1cc(-c2ccccc2)oc2cc(O)cc(O)c12", "inhibition": 17.6}, {"smiles": "Cc1cc(OCC(=O)NC(C)C)ccc1Cl", "inhibition": 8.21}, {"smiles": "Cc1noc(-c2ccc(C(F)(F)F)cc2)c1NC(=O)Nc1ccc(Cl)cc1", "inhibition": 13.4}, {"smiles": "O=C(O)c1cccc(Cn2c(Cl)c(/C=N/NC(=O)c3ccc(O)cc3)sc2=O)c1", "inhibition": -11.5}, {"smiles": "O=c1[nH]c(SCc2ccc([N+](=O)[O-])cc2)nc2[nH]ncc12", "inhibition": -6.17}, {"smiles": "CC[C@H]1CC2CN3CCc4c([nH]c5ccccc45)C(C(=O)OC)(C2)C13", "note": "(stereo partly specified)", "inhibition": 0.73}, {"smiles": "CC[C@H]1CC2CN3CCc4c([nH]c5cc(OC)ccc45)[C@](C(=O)OC)(C2)[C@H]13", "inhibition": -5.98}, {"smiles": "COC(=O)C1=C(c2cc3ccccc3o2)C[C@@H]2CC[C@H]1N2C(=O)NC(C)C", "inhibition": 19.5}, {"smiles": "Cn1c(NCc2ccco2)nc2c1c(=O)n(Cc1ccc(Cl)c(Cl)c1)c(=O)n2C", "inhibition": 6.79}, {"smiles": "Cn1c(NCc2ccccc2)nc2c1c(=O)n(Cc1ccccc1)c(=O)n2C", "inhibition": -5.24}, {"smiles": "Cn1c(NCc2ccco2)nc2c1c(=O)n(Cc1ccc(Cl)cc1)c(=O)n2C", "inhibition": 7.2}, {"smiles": "COc1ccc(CNc2nc3c(c(=O)n(Cc4ccc(Br)cc4)c(=O)n3C)n2C)cc1", "inhibition": 34.1}, {"smiles": "CC(C)c1nnc(N2C(=O)c3oc4ccccc4c(=O)c3C2c2ccco2)s1", "note": "(stereo unspecified)", "inhibition": -6.42}, {"smiles": "CC(=O)c1ccc(NC(=O)CSc2nnc(Cn3cnc4ccccc43)o2)cc1", "inhibition": -0.74}, {"smiles": "CCc1cc2cc3c(cc2nc1SCC(=O)Nc1nnc(C)s1)OCCO3", "inhibition": -4.07}, {"smiles": "COc1ccc(C(CCNCc2ccc(OC)c(OC)c2)c2ccc(F)cc2)cc1", "note": "(stereo unspecified)", "inhibition": 2.06}, {"smiles": "COc1ccc(C(CCNCc2ccccc2)c2ccc(F)cc2)cc1", "note": "(stereo unspecified)", "inhibition": -2.55}, {"smiles": "COc1ccc(CNCCC(c2ccc(OC(C)C)cc2)C(C)C)cc1OC", "note": "(stereo unspecified)", "inhibition": 45.4}, {"smiles": "COc1ccc(CNCCC(c2ccc(F)cc2)c2ccc(OC)cc2)cc1", "note": "(stereo unspecified)", "inhibition": 41.6}, {"smiles": "COc1ccccc1Nc1nc(N)nc(CSC(=S)N2CCCCC2)n1", "inhibition": 5.54}, {"smiles": "CCCc1nnc(SCC(=O)N2CCCCC2C)n1CC", "note": "(stereo unspecified)", "inhibition": -2.59}, {"smiles": "CCOc1ccc(-c2ccc(SCC(=O)NCC3CCCO3)nn2)cc1", "note": "(stereo unspecified)", "inhibition": 3.18}, {"smiles": "Cc1cc(=O)[nH]c(SCC(=O)Nc2ccccc2C)n1", "inhibition": -0.5}, {"smiles": "COc1ccccc1NS(=O)(=O)c1cccc(C(=O)N/N=C(\\C)c2ccc(-n3ccnc3)cc2)c1", "inhibition": -7.54}, {"smiles": "C/C(O)=C(/C#N)c1nc2ccccc2[nH]1", "inhibition": 10.1}, {"smiles": "c1ccc2c(NCC3CCCO3)nc(N3CCOCC3)nc2c1", "note": "(stereo unspecified)", "inhibition": -4.2}, {"smiles": "c1ccc2c(N3CCOCC3)nc(N3CCOCC3)nc2c1", "inhibition": -0.04}, {"smiles": "CCCCNS(=O)(=O)c1ccc2nc(-c3cccnc3)cc(C(=O)NCCCN(CC)CC)c2c1", "inhibition": -1.2}, {"smiles": "O=C(Nc1ccc2c(c1)OCCO2)c1cccc(S(=O)(=O)N2CCOCC2)c1", "inhibition": 2.68}, {"smiles": "Cc1ccc(CNC(=O)C2CCCN(Cc3cnn(-c4ccccc4)c3-n3cccc3)C2)cc1", "note": "(stereo unspecified)", "inhibition": 3.25}, {"smiles": "COc1cccc(CNc2ncnc3cc(Cl)ccc23)c1", "inhibition": 2.79}, {"smiles": "COc1ccc(CNc2ncnc3cc(Cl)ccc23)cc1OC", "inhibition": 3.34}, {"smiles": "COc1ccc(C(=O)C(CCC(CNC(C)(C)C)C(=O)c2ccc(OC)cc2)CNC(C)(C)C)cc1", "note": "(stereo unspecified)", "inhibition": 3.24}, {"smiles": "N#CCSc1nc2ccccc2o1", "inhibition": -5.91}, {"smiles": "O=C(CSc1nc2ccccc2o1)c1cc2ccccc2oc1=O", "inhibition": 1.02}, {"smiles": "O=C(OCC#CCSc1nc2ccccc2s1)c1ccco1", "inhibition": 74.1}, {"smiles": "O=C(CSc1nc2ccccc2o1)N1CCN(C(=O)c2ccco2)CC1", "inhibition": 8.7}, {"smiles": "c1ccc2c(c1)c1c3n2CCNC3CCC1", "note": "(stereo unspecified)", "inhibition": 3.79}, {"smiles": "Cc1ccc2c(c1)c1c3n2CCCNC3CCC1", "note": "(stereo unspecified)", "inhibition": 3.76}, {"smiles": "COc1cccc(C(=O)Nc2c(F)c(F)c(F)c(F)c2F)c1", "inhibition": 0.52}, {"smiles": "CCOC(=O)C(=O)Nc1nc(-c2ccccc2)c(-c2ccccc2)o1", "inhibition": -0.88}, {"smiles": "COc1cc(OC)cc(C(=O)Nc2ccc(-c3nc4ccccc4o3)c(O)c2)c1", "inhibition": 66.5}, {"smiles": "COc1cc(OC)cc(C(=O)Nc2ccc(-c3nc4ccccc4o3)cc2)c1", "inhibition": 16}, {"smiles": "CC(=O)Nc1nc(-c2ccccc2)c(-c2ccccc2)o1", "inhibition": 56.4}, {"smiles": "COc1cccc(C(=O)Nc2ccccc2)c1", "inhibition": -3.26}, {"smiles": "CCCCCCN1C=C/C(=C\\C=C(C#N)C#N)c2ccccc21", "inhibition": 34.9}, {"smiles": "COc1ccccc1NC(=S)N(CCCN(C)C)Cc1cc2cc3c(cc2[nH]c1=O)OCO3", "inhibition": -2.36}]}]}
